Bioassay records (PubChem BioAssay)
G9a block: blocks human histone lysine methyltransferase G9a. G9a H3K9 monomethylation, AlphaScreen, 2 h. actives 8.8% (n = 350,000). Potency, µM (highest dose often 102 µM), actives largely listed as inhibitors. AID 504332. Q96KQ7; note: nearly all actives have a fitted effect of over 75% in size
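Quantitative HTS format: methyltransferase activity on a biotin-tagged H3K9 peptide is measured by AlphaScreen, using a rabbit anti-monomethyl-H3K9 antibody with streptavidin donor and anti-IgG acceptor beads. Final levels are 20 nM enzyme, 500 nM peptide, 20 uM SAM; 2 h RT.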
PLK1 PBD inh: inhibitors of human PLK1 polo-box domain binding. AID 720504. Plk1 PBD binding of FITC phosphopeptide, fluorescence polarization. Potency, µM, actives largely listed as inhibitors. actives 2.8% (n = 360,000); note: series mostly up to about 57 µM; nearly all actives have a fitted effect of over 65% in size
JMJD2A Tudor inh: inhibitors of human JMJD2A Tudor domain | AID 504339 | actives 4.4% (n = 390,000) | Potency, µM (highest dose often 114 µM), hits mostly inhibitors | AlphaScreen JMJD2A-Tudor / H3K4me3 peptide binding | O75164; note: nearly all actives have a fitted effect of over 50% in size
HP1b chromo inh: blocks HP1-beta chromodomain binding to methylated histone tails; Potency, µM (titrated, usually from 114 µM), most hits filed as inhibitors; AlphaScreen HP1-beta / biotin-H3K9me3 peptide binding; actives 0.56% (n = 390,000); P83916; AID 540317; note: nearly all actives have a fitted effect of over 70% in size
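AlphaScreen: HP1-beta (50 nM) preformed 30 min with biotin-H3(1-18)K9me3 peptide (50 nM) in PBS pH 7.4, 0.01% Tween-20. Compound added for 30 min at RT, then streptavidin donor/nickel chelate acceptor beads (10 ug/mL) for 30 min.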
Sfp PPTase inh: Sfp phosphopantetheinyl transferase inhibition | Biochemical Sfp PPTase activity, qHTS | Q9F4F7 | AID 1490 | Potency, µM, usual class: inhibitors | actives 3.5% (n = 310,000);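 note: the enzyme is Sfp with the accession as filed and its product quenches rhodamine fluorescence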
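After 15 min at room temperature with compound, 15 nM Sfp received 5 uM rhodamine-CoA plus 12.5 uM BHQ-2-ybbR (50 mM Hepes pH 7.6, 10 mM MgCl2). Rate came from the fluorescence difference over 30 min, ex 525/em 598 nm.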
BAZ2B inh: BAZ2B (human) inhibition; AlphaScreen BAZ2B-H3K14Ac peptide displacement; Potency, µM (doses to about 114 µM), most hits filed as inhibitors; actives 4.4% (n = 360,000); AID 504333; note: nearly all actives have a fitted effect of over 60% in size
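AlphaScreen displacement: compounds (up to 110uM) incubated 30 min at room temperature with a preformed 50 nM BAZ2B/50 nM biotinylated H3K14Ac peptide complex in PBS pH 7.4 with Tween-20. Donor and acceptor beads at 10 ug/mL final added, 20 min light-protected before reading.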
Hits are given with their value; [ ] = dose if it differs, or a comment. An excerpt weighted towards active compounds, which were near 12% of everything screened. Calls come from the whole dose curve; as a rule, active = well fitted curve in the direction sought with a large enough effect; inconclusive = small, poorly fitted or top-dose-only effect, or another doubt; inactive = no such curve, though single readings can be large; an effect the other way counts as inactive or inconclusive.

Results for CCc1ccc(OCC(=O)N(Cc2cccs2)c2ccc(Cl)cc2)cc1 ?
G9a block: inactive; JMJD2A Tudor inh: inactive; HP1b chromo inh: inactive; BAZ2B inh: inactive

How did Cc1[nH]c(C)c(S(=O)(=O)NCc2ccc(N(C)C)cc2)c1C(=O)N1CCCC1 do in these assays?
G9a block: inconclusive; PLK1 PBD inh: inactive; JMJD2A Tudor inh: inactive; HP1b chromo inh: inactive; Sfp PPTase inh: inactive; BAZ2B inh: inactive

Results for Cc1cc(C)c[n+](-c2[nH]c(=O)sc2/C=N/N=C(\N)[S-])c1 ?
G9a block: 40µM; PLK1 PBD inh: inactive; JMJD2A Tudor inh: inactive; HP1b chromo inh: inactive; Sfp PPTase inh: 25µM; BAZ2B inh: inconclusive

Results for Cc1ccc(C(OCC(O)CNC(C)c2ccccc2)c2ccccc2)cc1 (stereo not given) ?
G9a block: 8.9µM; PLK1 PBD inh: inactive; JMJD2A Tudor inh: 1.3µM; HP1b chromo inh: inconclusive; Sfp PPTase inh: inactive; BAZ2B inh: 40µM

How did O=c1cc(CN2CCN(c3ccccc3F)CC2)c2ccccc2o1 do in these assays?
PLK1 PBD inh: inactive

How did CC1CCC2(CC1)NC(=S)N(c1ccccc1)N2 (stereo not given) do in these assays?
G9a block: 6.3µM; PLK1 PBD inh: inactive; JMJD2A Tudor inh: inactive; HP1b chromo inh: inactive; Sfp PPTase inh: 56µM; BAZ2B inh: 79µM

How did COC(=O)C1Cc2c([nH]c3ccccc23)C2(CCN(Cc3ccccc3)CC2)N1 (stereo not given) do in these assays?
G9a block: 45µM; PLK1 PBD inh: inactive; JMJD2A Tudor inh: inconclusive; HP1b chromo inh: inactive; Sfp PPTase inh: inactive; BAZ2B inh: inconclusive

Results for COc1cc(OC)cc(C(=O)NCCSc2c[nH]c3ccccc23)c1 ?
G9a block: 44.7µM; PLK1 PBD inh: inactive; JMJD2A Tudor inh: inactive; HP1b chromo inh: inactive; Sfp PPTase inh: inactive; BAZ2B inh: inactive

What do the screens show for `CCCCCCN(C(=O)CCCCCN1C(=O)NC(c2ccc(-c3ccccc3)cc2)C(C(=O)OCc2ccccc2)=C1C)C(C(=O)NCCCC)c1ccc(OCC(=O)O)c(C(=O)O)c1` (stereo not given)?
Sfp PPTase inh: inactive

How did CCCCc1ccc(/C=C(\C#N)C(N)=S)s1 do in these assays?
G9a block: 35µM; PLK1 PBD inh: inactive; JMJD2A Tudor inh: 35µM; HP1b chromo inh: 25µM; Sfp PPTase inh: 40µM; BAZ2B inh: 45µM

How did O=[N+]([O-])c1cccc(NC2=NCCC2)c1 do in these assays?
G9a block: inactive[12.7 µM]; PLK1 PBD inh: inactive; JMJD2A Tudor inh: inactive; HP1b chromo inh: inactive; Sfp PPTase inh: inactive; BAZ2B inh: inactive

What do the screens show for `O=C(CNC(=O)c1ccc([N+](=O)[O-])cc1)c1ccccc1`?
G9a block: inactive; PLK1 PBD inh: inactive; JMJD2A Tudor inh: inactive; HP1b chromo inh: inactive; Sfp PPTase inh: inactive; BAZ2B inh: inactive

Results for CC1=C(C(N)=O)C(c2ccncc2)n2nc(-c3ccccc3Cl)nc2N1 (stereo not given) ?
G9a block: inactive; PLK1 PBD inh: 30µM; JMJD2A Tudor inh: inactive; HP1b chromo inh: inactive; Sfp PPTase inh: inactive; BAZ2B inh: inactive

What do the screens show for `CCOc1ccc(/C=N/NC(=O)CN2CCCCCCC2)cc1`?
G9a block: 7.9µM; PLK1 PBD inh: inactive; JMJD2A Tudor inh: 20µM; HP1b chromo inh: inconclusive; Sfp PPTase inh: inactive; BAZ2B inh: 50µM

Results for Cc1cnc(C(=O)OCC(=O)Nc2oc(-c3ccccc3)c(-c3ccccc3)c2C#N)cn1 ?
G9a block: 50.1µM; PLK1 PBD inh: inconclusive; JMJD2A Tudor inh: 56.2µM; HP1b chromo inh: inactive; Sfp PPTase inh: inactive; BAZ2B inh: inactive

What do the screens show for `CC(=O)c1cc(CC=C(C)C)c(O)cc1O`?
G9a block: inactive; PLK1 PBD inh: 30µM; JMJD2A Tudor inh: inactive[11.4 µM]; HP1b chromo inh: inactive; Sfp PPTase inh: inactive; BAZ2B inh: inactive

Results for COc1ccc(CNC(=O)CCCc2nnc3n(CCC(C)C)c(=O)c4sccc4n23)cc1 ?
G9a block: inactive; JMJD2A Tudor inh: inactive; HP1b chromo inh: inactive; BAZ2B inh: inactive

What do the screens show for `O=C(CN1CCN(S(=O)(=O)c2ccc(Cl)cc2)CC1)Nc1ccc2c(c1)OCCO2`?
G9a block: 50µM; PLK1 PBD inh: inactive; JMJD2A Tudor inh: inactive[11.4 µM]; HP1b chromo inh: inactive; Sfp PPTase inh: inactive; BAZ2B inh: inactive

Results for O=C(c1cccs1)N1CCN(S(=O)(=O)c2cccs2)CC1 ?
G9a block: inactive; PLK1 PBD inh: inactive; JMJD2A Tudor inh: inactive; HP1b chromo inh: inactive; Sfp PPTase inh: inactive

What do the screens show for `C/C(=N\Nc1cccc2cccnc12)c1ccccn1`?
G9a block: 14µM; PLK1 PBD inh: inactive; JMJD2A Tudor inh: inconclusive; HP1b chromo inh: inconclusive; Sfp PPTase inh: inactive; BAZ2B inh: inconclusive

Results for CC(C)C1Cc2c(C#N)c(N)sc(=S)c2CO1 (stereo not given) ?
G9a block: 7.9µM; PLK1 PBD inh: inconclusive; JMJD2A Tudor inh: 50µM; HP1b chromo inh: inconclusive; Sfp PPTase inh: 28µM; BAZ2B inh: inconclusive

Results for c1ccc2oc(-c3ccc(Nc4nc(N5CCOCC5)nc(N5CCOCC5)n4)cc3)nc2c1 ?
PLK1 PBD inh: inactive; JMJD2A Tudor inh: inactive; HP1b chromo inh: inactive

Results for Cc1nn(-c2ccccc2)c(C)c1/C=N/N1CCN(c2ccccc2)CC1 ?
G9a block: inconclusive; PLK1 PBD inh: inactive; JMJD2A Tudor inh: 20µM; HP1b chromo inh: inactive; Sfp PPTase inh: inactive; BAZ2B inh: inconclusive

How did CCOC(=O)C(=O)CC(=O)c1ccc2c(c1)OCCO2 do in these assays?
G9a block: 20µM; PLK1 PBD inh: inactive; JMJD2A Tudor inh: inactive; HP1b chromo inh: inactive; Sfp PPTase inh: inactive; BAZ2B inh: 50µM

Results for CC1CN(c2snnc2C=C2C(=O)OC(C)(C)OC2=O)CC(C)O1 (stereo not given) ?
G9a block: inconclusive; PLK1 PBD inh: inconclusive; JMJD2A Tudor inh: inactive; HP1b chromo inh: inactive; Sfp PPTase inh: 50µM; BAZ2B inh: inconclusive

What do the screens show for `CS(=O)(=O)c1cccc(C(=O)Nc2cccc(S(=O)(=O)N3CCCC3)c2)c1`?
G9a block: inconclusive; PLK1 PBD inh: inactive; JMJD2A Tudor inh: inactive; HP1b chromo inh: inactive; BAZ2B inh: inactive

How did Cn1c(=O)c2cc(NC(=O)CCc3cccnc3)ccc2n1Cc1ccc(F)cc1 do in these assays?
PLK1 PBD inh: inactive

What do the screens show for `Cc1ccccc1S(=O)(=O)Cc1ccc(C(=O)NCc2ccccc2)o1`?
G9a block: inactive; PLK1 PBD inh: inactive; JMJD2A Tudor inh: inactive; HP1b chromo inh: inactive; Sfp PPTase inh: inactive; BAZ2B inh: inactive

What do the screens show for `O=C1C=C(N2CCOCC2)c2ccccc2C1=O`?
G9a block: inconclusive; PLK1 PBD inh: inactive; JMJD2A Tudor inh: inactive; HP1b chromo inh: inactive; Sfp PPTase inh: inactive; BAZ2B inh: inactive
